# About 2,700 (4%) of roughly 68,000 compounds showed an effect of 50% or more. This is one part of a sample in which strong results are shown more often than they occur.
# Test system: Plasmodium berghei
# Test: Screen against P. berghei liver stage (PbLuc), transformed with Luciferase, at 2uM
# Format: functional, HepG2
# Conditions: tested at 2 uM
row,Compound,INHIBITION
1,Cc1nc(C)n(CC(=O)N2CCc3ncc(Cl)cc3C2)n1,44.9%
2,Cc1n[nH]c(C2CN(C(=O)c3cc(C)sc3C)CCO2)n1 (stereo not given),40.13%
3,CN1CCN(C(=O)[C@H]2C[C@H]3[C@H](CCN3Cc3nccs3)O2)CC1,37.54%
4,Clc1cc(N2CCC(N3CCCC3)CC2)nc2[nH]ccc12,25.13%
5,CC(CNC(=O)c1cnccn1)Oc1cccc(Br)c1 (stereo not given),30.75%
6,O=C(Cc1cccs1)NCC(=O)Nc1cn[nH]c1,28.49%
7,COc1cccc(CN2C[C@@H]3COC[C@]3(COCc3ccccn3)C2)c1,17.35%
8,CSc1nccc(N2CCN(C)C3(CCC(=O)N(CC4CC4)CC3)C2)n1 (stereo not given),55.4%
9,Cc1cc(C(=O)N2CCCS2(=O)=O)c(C)o1,-15.41%
10,COCCN1CCN(Cc2coc(-c3ccccc3Cl)n2)CC1,11.9%
11,CN(C)C(=O)CS(=O)(=O)Cc1ccn(-c2cccc(F)c2)n1,-19.29%
12,Cc1nc(-c2ccccc2)n(CC(=O)NC2CCCC2)n1,37.68%
13,COCC1c2c(cnn2C)CCN1Cc1ccsc1 (stereo not given),-61.95%
14,c1ccc(CN2CCc3ncnc(C4CCOC4)c3CC2)nc1 (stereo not given),-4.2%
15,Cc1nc(N2CCN3CCCCC3C2)nc2cc(S(C)(=O)=O)ccc12 (stereo not given),-15.11%
16,Cc1nc(O)c2nnn(C[C@H]3CCCN3C(=O)c3ccccc3C)c2n1,83.57%
17,O=C(NCC1CC1)C1CCC2(CCN(C(=O)c3ccncc3)CC2)O1 (stereo not given),52.36%
18,O=C(CCC1CCCC1)NCCn1nc(C2CCNC2)c2cccnc21 (stereo not given),34.24%
19,Fc1ccc(OCCCN2CCOC(Cn3cncn3)C2)cc1 (stereo not given),-20.71%
20,c1cc(-c2cscn2)cc(N2CCC(NCCc3cccs3)CC2)c1,-15.42%
21,COc1ncccc1CNC1CCc2c(ccc(=O)n2CC2CC2)C1 (stereo not given),24.04%
22,CN(C)C(=O)CN1C[C@H]2CC[C@@H](C1)N(Cc1cccc(Cl)c1Cl)C2,-14.32%
23,Cn1ccnc1CN(CCO)C(=O)c1cc2ccccc2o1,22.27%
24,Cn1cccc1C(=O)N1CCC2(CCN2c2ncccn2)C1 (stereo not given),27.42%
25,CCCc1cc(NCCC2CCCOC2)n2nccc2n1 (stereo not given),50.41%
26,O=C(c1ccco1)N1C[C@@H]2CCN(c3cccnc3)C[C@@H]2C1,-19.54%
27,COc1cccc(-c2n[nH]cc2CNC2CCN(C3CC3)CC2)c1,-13.89%

row,Compound,INHIBITION
1,O=C1[C@H]2CN(Cc3ccccc3)C[C@H]2CN1c1cncnc1,37.15%
2,COc1cccc(Nc2nc(-c3ccncc3)nc3c2CNCC3)c1,12.6%
3,O=C(CC(F)(F)F)NCC(O)c1ccc2ccccc2c1 (stereo not given),23.81%
4,Cn1cnc(S(=O)(=O)NCC2(O)CCc3ccccc3C2)c1 (stereo not given),53.33%
5,COc1ccc(C2=CCN(C(=O)C3CCCN(C(C)=O)C3)CC2)cc1 (stereo not given),68.24%
6,Cn1c(=O)[nH]c(=O)c2c1nc1n2CC(c2ccc(Cl)cc2)O1 (stereo not given),13.01%
7,COc1cccc(CC(=O)N2CC[C@@H](OC)[C@@H]2Cc2cccnc2)c1,8.18%
8,COc1ccc([C@@H]2CN(Cc3ccncc3)C[C@H]2c2cc[nH]n2)cc1,-128.75%
9,CC(C)CCn1ccc(NC(=O)N2CCCC2CN2CCOCC2)n1 (stereo not given),-39.07%
10,COc1ccc(OC2CCN(C(=O)CCc3n[nH]c(C)n3)CC2)cc1,-2.77%
11,CCCN1CCC(c2cc(CCOc3ccc(C(F)(F)F)cc3)[nH]n2)C1 (stereo not given),27.53%
12,CCN(Cc1cccc(Cl)c1)Cc1ncc(C(C)(C)C)o1,81.59%
13,CC(=O)N(Cc1ncc(C)o1)C1CCN(Cc2cc(C)on2)C1 (stereo not given),1.04%
14,COc1ncccc1CNC(=O)c1cc(F)cc(Br)c1,58.69%
15,CCc1nc(C(=O)N2CCN(CC)CC2)nn1-c1ccccc1Cl,13.24%
16,O=C(NCCc1cccs1)[C@]12COC[C@H]1CN(c1ncccn1)C2,44%
17,COc1ccccc1CCNC(=O)CNC1CCc2nc(C)nn2C1 (stereo not given),35.56%
18,O=C(NCC1(CO)CC1)c1ccccc1C(F)(F)F,-41.99%
19,Cc1cccc(-c2noc(CNC(C)Cn3cc(C)cn3)n2)c1 (stereo not given),-26.75%
20,O=C(C1CCCN1Cc1nc(-c2ccco2)no1)N1CCSCC1 (stereo not given),58.05%
21,CC(C)N1[C@H](CN2CCCC2)C[C@@H]2CN(C(=O)c3ccoc3)CC[C@@H]21,50.32%
22,Cc1nn(C)c(C)c1C1CCCN1CC(=O)NCc1ccccn1 (stereo not given),-29.54%
23,Cc1cc(C(=O)NCCc2c(C)nn(C)c2C)nc(N2CCCCC2)n1,52.82%
24,Nc1ncc(-c2ccc(Cl)cc2)c(C2CCCNC2)n1 (stereo not given),37.63%
25,Cc1nn(C)c2ncnc(N3CCCC(OCc4cccnc4)C3)c12 (stereo not given),70.81%
26,Cc1ccc(C(=O)N(C)Cc2nccn2CC(F)(F)F)cn1,-4.59%
27,CCc1nc(N2CCN(c3ncccn3)CC2)c2cnn(C)c2n1,51.48%

row,Compound,INHIBITION
1,NCCn1cc(C(=O)NCc2ccccc2Cn2cccn2)nn1,62.3%
2,CSc1nccc(N2CCC(NCc3ccc4c(c3)OCO4)CC2)n1,46.95%
3,Cn1c2c(ccc1=O)CC(NC(=O)c1ccsc1)CC2 (stereo not given),0.57%
4,O=C(CS(=O)(=O)Cc1ccccc1)NCc1ccccc1F,50.59%
5,Cc1cc(CN2CCN(CC(O)c3ccc4c(c3)OCO4)CC2)no1 (stereo not given),-19.1%
6,O=C1CC(c2ccncc2)C2(CCN(Cc3ccc(F)cc3)CC2)N1 (stereo not given),6.03%
7,O=S1(=O)c2ccccc2C2(CCN(Cc3cccnc3)C2)N1CC1CC1 (stereo not given),30.39%
8,CNC1CCN(C2CCN(c3ccc(-c4ccco4)cc3)CC2)CC1,7.67%
9,CC(=O)c1ccc(F)cc1-c1cc(NCCO)nc2[nH]ccc12,6.85%
10,COc1ccc2c(ccn2CCC(=O)NCc2ccc(C(=O)O)cc2)c1,42.94%
11,Cc1ccsc1C(=O)N1CCc2ncc(CN(C)C)n2CC1,23.59%
12,O=C(NCC(O)c1ccc(F)c(F)c1)c1ccccc1F (stereo not given),26.74%
13,CCN1C[C@H]2CCN(C(C)=O)CC[C@H]2S1(=O)=O,59.49%
14,Cc1csc(NC(=O)c2cnc(C3CCCN3)cn2)n1 (stereo not given),14.47%
15,O=C1N(Cc2ccccn2)C[C@H]2CN(C3CCOCC3)CCN12,-8.59%
16,O=S(=O)(C1CC1)N1CCCn2nnc(Cn3cccc3)c2C1,23.81%
17,CN1CCCN(C(=O)NCCNc2ncccn2)CC1,-3.93%
18,CCN1C[C@H]2CCN(C(=O)Cc3cccc(OC)c3)CC[C@H]2S1(=O)=O,-8.72%
19,CCOC(=O)[C@@H]1[C@@H](c2ccccc2)CN2CCN(C(C)=O)C[C@H]12,40.13%
20,COc1cccc(-n2cc(CN(C)C(=O)c3cnc(O)cn3)cn2)c1,-6.27%
21,CC(C)c1nnc2n1CCN(C(=O)CN(C)Cc1ccccc1)C2,-58.05%
22,CC(C)COC(C)C(=O)N1CCCCCC1 (stereo not given),7.46%
23,CN1CCC2(CC1)CN(C(=O)c1cccnc1)Cc1ccccc12,-19.51%
24,COc1cc(CN2CCCCCC2c2cccs2)cc(OC)c1OC (stereo not given),11.24%
25,Cc1cncc(C(=O)N2CC[C@@]3(C[C@H](NS(C)(=O)=O)CCO3)C2)c1,17.83%
26,COc1ccc(N2CCC(N(C)C(C)C(=O)N(C)C)CC2)cc1 (stereo not given),-2.89%
27,FC(F)(F)c1ccc2nc([C@H]3CCN(C4CCOCC4)C3)[nH]c2c1,54.16%

row,Compound,INHIBITION
1,CN(C)c1cc(C2CCCN(S(=O)(=O)C3CCCC3)C2)ccn1 (stereo not given),29.89%
2,COc1ccc(N2CCC(N(C)C(=O)Nc3ccncc3)CC2)cc1,-18.09%
3,CCN(CC)C1COc2c(cc(Br)c(C)c2Br)C1=O (stereo not given),58.18%
4,Cc1nc(C)n(CC2CCCN2CC(=O)NC2CCOCC2)n1 (stereo not given),32.76%
5,Cc1cccc(COc2ccc(C(C)N)cc2)c1 (stereo not given),54.49%
6,Cc1nc(C2CCCN2CC(=O)NCCOc2ccc(F)cc2)no1 (stereo not given),20.57%
7,O=C(N1CCOCC1)N1CCc2ncc(CN3CCCCC3)n2CC1,56.25%
8,c1ccc(CN2CCc3nnc(CN4CCCCC4)n3CC2)nc1,2.71%
9,Cc1cnc(N2CC3(CCN(C(=O)c4ccoc4)C3)C2)nc1,-18.49%
10,CCc1nnc2n1CCN(Cc1ncc(-c3ccc(F)cc3)o1)C2,1.6%
11,COc1ccc(F)c(CN2CCCC(O)(CNCc3ccoc3)C2=O)c1 (stereo not given),-11.8%
12,CCNC(=O)[C@@H]1C[C@H](N)CN1C1CCN(c2ccccc2OC)CC1,23.64%
13,Cc1nnc(CN2CCOC(c3ccc(Cl)c(Cl)c3)C2)o1 (stereo not given),38.67%
14,COc1ccccc1OCC(=O)N1C[C@@H]2CN(C)CCO[C@@H]2C1,32.04%
15,O=C(CN1CCCc2sccc2C1=O)NC1CCc2nccn2C1 (stereo not given),-4.89%
16,CN(C)C(=O)N1CCC2(CCCN(Cc3cnn(C)c3)C2)C1 (stereo not given),40.67%
17,CCc1ccc2c(c1)C(CCNC(=O)CSC(F)(F)F)C(=O)N2 (stereo not given),26.51%
18,CC(CNC(=O)c1cnccn1)Oc1ccc(F)cc1 (stereo not given),52.84%
19,COc1ccc(-c2cc(CN)nc3ccnn23)cc1,-11.81%
20,COc1ccccc1N1CCN(C(=O)c2ccoc2)CC1,-2.44%
21,O=C([C@@H]1CCCN1c1nccc(Nc2ccccc2)n1)N1CCCCC1,-16.43%
22,CCn1cc(-c2cc(C(F)F)n3nc(CC(=O)O)nc3n2)cn1,-20.05%
23,COc1cccc2c1ccn2CCNC(C)=O,-7.17%
24,Cn1nccc1-c1ccc2nc(C3CCNCC3)nn2c1,39.51%
